ATXN2 expr inh = inhibitors of ATXN2 expression | HEK-293 ATXN2-luciferase reporter, luminescence, 24 h | Potency, µM (highest dose often 57 µM), without a hit: at the top dose activity change, negative = inhibition, most hits filed as inhibitors | actives 0.72% (n = 360,000) | AID 1745845; also: potency is read from the fitted curve at half-maximal effect; % is scaled to controls: 0 for no effect and ±100 for the full control effect; nearly all actives have a fitted effect of over 55% in size
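qHTS (up to 57 uM final) was run with 24 h compound exposure of reporter cells at 37 °C. Each well was multiplexed: SteadyGlo luminescence measured ATXN2-luciferase expression after a fluorogenic Gly-Phe-AFC viability readout (25 uM final).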
DRD3 agonist = activates the human D3 dopamine receptor; AID 652048; D3R DiscoveRx beta-arrestin cells, luminescence, 90 min; actives 0.58% (n = 410,000); P35462; max activation, %; in the data active = max activation above about 30%; also: 0% is about no effect
Target sequence (P35462 whole entry, looked up): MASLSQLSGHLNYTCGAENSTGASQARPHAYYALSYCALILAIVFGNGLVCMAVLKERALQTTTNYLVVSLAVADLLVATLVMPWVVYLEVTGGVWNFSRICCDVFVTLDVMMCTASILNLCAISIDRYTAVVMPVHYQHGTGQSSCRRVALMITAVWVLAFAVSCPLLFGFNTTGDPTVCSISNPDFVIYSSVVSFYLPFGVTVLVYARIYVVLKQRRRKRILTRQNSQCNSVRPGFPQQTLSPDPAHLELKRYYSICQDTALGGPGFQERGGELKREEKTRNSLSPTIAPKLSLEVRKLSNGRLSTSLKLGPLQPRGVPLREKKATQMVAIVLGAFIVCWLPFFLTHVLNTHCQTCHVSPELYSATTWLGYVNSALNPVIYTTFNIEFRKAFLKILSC
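Agonist mode: compounds and dopamine controls were applied to plated cells for 90 min at 37 degrees C after an overnight attachment at 1500 cells/well. Luminescent read-out followed 30 - 60 minutes at room temperature with DiscoveRx detection reagent.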
TGFb inhibitor = inhibitors of TGF-b signaling. actives 1.2% (n = 410,000). HepG2 CAGA-GFP TGF-b/SMAD3 reporter, GFP fluorescence, 18 h; TGF-beta stimulated, 500 pg/mL final. Potency, µM (top dose mostly 46.1 µM), inactives show at the highest dose activity, negative = inhibition, hits mostly inhibitors; also: potency is read from the fitted curve at half-maximal effect; % is scaled to controls: 0 for no effect and ±100 for the full control effect; nearly all actives have a fitted effect of over 65% in size
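Cell-based qHTS in HEPG2 carrying a CAGA-GFP Smad reporter; compounds added before 500 pg/mL final TGF-beta, 18 h incubation at 37 degrees C, GFP fluorescence quantified per cell by imaging cytometry.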
D3 antag = antagonists of human D3 dopamine receptor | D3R cells, DiscoveRx beta-arrestin luminescence, antagonist mode; active compounds read low | max response, negative = inhibition, % | actives 2.5% (n = 360,000); in the data active = max response below about -50%; inconclusive = no clear call, values can overlap the other calls; also: % is scaled to controls: 0 for no effect and ±100 for the full control effect
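Cells expressing the human receptor were seeded at 1500 cells/well, incubated overnight at 37 degrees C in 5% CO2, then exposed to library compounds with dopamine controls for 90 minutes at 37 degrees C before luminescent detection.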
HepG2 viability = counter-screen for TGF-b inhibitors: cytotoxicity in HepG2 cells | HepG2 CAGA-GFP viability, ATP luminescence, 18 h | Potency, µM (highest dose often 46.1 µM), for the others: top-dose activity change, negative = cytotoxicity, actives largely listed as cytotoxic | actives 0.76% (n = 410,000) | AID 588856; also: potency is read from the fitted curve at half-maximal effect
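HepG2 CAGA-GFP cells (1000/well, DMEM with 1% FBS) received compound, then TGF-beta at 500 pg/mL final, and were incubated 18 hours at 37 degrees C. Viability was read by CellTiter-Glo luminescence. Media-only wells were set as complete cell-killing and DMSO as no toxicity.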
ATXN viability = viability counter-screen for ATXN expression inhibitors; actives 0.49% (n = 400,000); S2 cells (HEK-293 line with an ATXN2-luciferase reporter) viability, CellTiter-Fluor protease fluorescence, 24 h; AID 651635; Potency, µM (top dose mostly 56.7 µM), hits mostly cytotoxic; also: potency is read from the fitted curve at half-maximal effect; nearly all actives have a fitted effect of over 40% in size
Numbers without * were called inactive; i = inactive; ? = inconclusive; · = no result given. Compounds with a hit are over-represented: about 4.8% of the library has one in this group of screens. Unless noted, calls follow the shape of the dose curve; as a rule, active = well fitted curve in the direction sought with a large enough effect; inconclusive = small, poorly fitted or top-dose-only effect, or another doubt; inactive = no such curve, though single readings can be large; an effect the other way counts as inactive or inconclusive.

SMILES	ATXN2 expr inh	DRD3 agonist	TGFb inhibitor	D3 antag	HepG2 viability	ATXN viability
Cn1c(=O)[nH]c(=O)c2c1nc(N1CCOCC1)n2Cc1ccccc1	-3.8%	-8.3	?	·	-17.0%	i
O=C(Cn1c2[n+](c3ccc(C(F)(F)F)cc31)CCCCC2)Nc1ccccc1	0.1%	-33.1	-1.1%	-51.4*	-39.4%	i
CCC1CCc2sc(C(=O)NCC(c3ccc(OC)cc3)N3CCOCC3)cc2C1 (stereo unspecified)	·	-5.1	?	-90.5*	-3.9%	i
CS(=O)(=O)c1ccc(NCCN2CCOCC2)c([N+](=O)[O-])c1	-11.7%	-0.6	-0.2%	1.0	-14.8%	i
COc1ccccc1N1CCN(Cc2ccc(Br)o2)CC1	-4.5%	-10.6	-2.9%	-81.0*	-24.0%	i
CNC(=O)CCc1nc(-c2ccc(C(C)(C)C)cc2)no1	23.1%	6.3	-2.9%	14.3	1.5%	i
CC(C)(C)NCC(=Cc1ccccc1)C(=O)c1ccccc1	8.44µM*	-15.4	8.91µM*	?	-100.0%	10.6µM*
COc1cccc(OCc2cc(C(=O)N3CCN(c4ccccc4OC)CC3)no2)c1	·	-19.1	-22.7%	-63.1*	-45.7%	i
COc1ccc(C(C)=O)cc1CC1(C)C(=O)Nc2ccc(OC(F)(F)F)cc21 (stereo unspecified)	-17.2%	-9.0	-6.5%	?	-18.3%	i
CN(C)C(=O)CCc1ccc2c3c([nH]c2c1)[C@]1(CCC2CCCC2)[C@@H](C(=O)N2CCOCC2)C[C@H](CC(=O)NCCCn2ccnc2)C(=O)N1CC3	3.1%	3.4	30.4%	24.1	2.5%	i
CC(C)[C@H](NC(=O)OC(C)(C)C)c1nnc(S(=O)(=O)Cc2c(F)cccc2Cl)o1	?	-19.7	11.2µM*	?	20µM*	·
Cc1ccc(CNc2ccc3c(c2)OCO3)cc1	31.7%	-13.5	-0.8%	-24.7	12.6µM*	i
O=C1c2ccccc2C(=O)N1CC1CCCO1 (stereo unspecified)	-0.1%	-6.5	10.9%	-12.8	3.55µM*	i
CCOc1ccc(CCNC(=O)CSCc2nc(-c3cccc(C)c3)oc2C)cc1OCC	·	4.3	?	·	-52.1%	·
COc1cc(-c2nc(C(=O)NCC3CCCO3)cc3c2[nH]c2ccccc23)cc(OC)c1OC (stereo unspecified)	?	33.3*	24.7%	88.3	-7.3%	?
CC1CN(CC(O)COc2ccc(C(C)C)cc2)CC(C)O1 (stereo unspecified)	6.9%	-3.0	-0.9%	-15.8	3.8%	i
CC(C)(C)c1cc(NC(=O)c2ccc(OC3CCCC3)cc2)no1	5.8%	34.7*	14.2%	9.3	1.2%	i
O=C1c2cc(F)ccc2-n2c1nc1ccccc1c2=O	?	-5.1	?	-5.0	1.12µM*	i
CCCCCCCCCCCCCCCCCCNC(=O)OC1CCN(C(=O)OC[C@H](COC(=O)N(Cc2cccc[n+]2CC)C(=O)c2ccccc2OC)OC)CC1	35.5µM*	-22.8	·	·	·	35.5µM*
Cc1cccc(C)c1NC(=S)N=Nc1c(O)n(C)c2ccc(S(=O)(=O)N3CCOCC3)cc12	?	3.3	-5.9%	-12.9	-23.7%	i
CC1=C(c2ccc(Cl)cc2)S(=O)(=O)N=C1N1CCN(c2cccc(C)c2)C(C)C1 (stereo unspecified)	·	7.2	-3.6%	·	-14.2%	·
Nc1ccc2nc(-c3ccc(N)c(Cl)c3)[nH]c2c1	-9.2%	0.0	?	-24.4	-42.1%	?
CN(C)/C=C\C(=C/C(=O)C(F)(F)F)Nc1ccccc1Oc1ccccc1	-22.6%	-16.0	?	?	-19.3%	i
COc1ccc(-c2[nH]c(-c3ccccc3)nc2SCC(=O)Nc2ccc3c(c2)OCO3)cc1	?	-5.3	?	·	-40.4%	?
CC(=O)c1ccc(OCC(O)CN2CC(C)OC(C)C2)cc1 (stereo unspecified)	-2.7%	-2.2	29.1%	-55.0*	0.9%	i
SMILES	ATXN2 expr inh	DRD3 agonist	TGFb inhibitor	D3 antag	HepG2 viability	ATXN viability
Cc1ccc(NC(=O)c2c(C)oc3ccc(O)c(CN(C)Cc4ccccc4)c23)c(C)c1	·	-8.9	·	·	-21.9%	·
COc1ccc(CNC(=S)NCc2ccc(OC(C)C)cc2)cc1	-9.3%	1.0	-17.5%	7.3	17.8µM*	i
CCc1ccc(Nc2cc(C(=O)NCCCN3CCOCC3)c3ccccc3n2)cc1	-30.6%	-7.4	-4.9%	1.2	7.08µM*	?
Cc1cc(=O)n(C(NC(=O)c2ccccc2)C(=O)c2ccccc2)cn1 (stereo unspecified)	5.7%	64.8*	-1.2%	100.8	-0.3%	i
O=C(Nc1cccc(NC(=O)c2ccccc2Cl)c1)c1ccco1	1.4%	3.3	-2.7%	2.2	-10.0%	i
COc1ccc(OC)c(CC(=O)Nc2cc(S(=O)(=O)N3CCCCC3)ccc2C)c1	-16.9%	-1.6	-21.5%	-0.1	-13.6%	i
CS(=O)(=O)n1nc(-c2ccco2)nc1NCc1ccccc1Cl	7.0%	0.2	-23.7%	·	-41.2%	i
Oc1c(Cl)cc(Cl)cc1/C=N/c1nccs1	-16.3%	-15.2	-27.4%	0.0	-8.4%	i
O=C(O)CN(CC(=O)O)CC(=O)O	-4.8%	-46.2	14.0%	-73.0*	3.4%	i
COc1cc2c(C(=O)N3CCN(c4cccc(C(F)(F)F)c4)CC3)cn(CC(C)C)c(=O)c2cc1OC	?	-9.1	11.2µM*	·	-27.3%	?
CCCCCCSc1cc(-c2nc3cc(C)ccn3c2NCCCC)ccc1OC	?	-25.6	?	54.4	-49.8%	·
Cc1ccc(C)c(C(=O)N(Cc2nc(-c3ccc(Cl)cc3)no2)C(C)C)c1	?	13.5	10µM*	21.1	-17.3%	i
CC1(Cc2ccc(F)cc2)C(=O)Nc2c(Cl)ccc(Cl)c21 (stereo unspecified)	-20.9%	-3.4	-17.1%	-6.9	-3.9%	i
CC(=O)OC[C@@H]1CN(Cc2ccccc2)C[C@H](n2cnc3c(Nc4ccccc4)ncnc32)O1	7.6%	-6.1	-29.5%	-6.4	15.8µM*	i
C/C(=N\OCc1nc2ccccc2c(=O)n1/N=C/c1cc(C)cc([N+](=O)[O-])c1O)c1ccccc1	-2.1%	1.8	3.2%	-5.7	0.5%	i
Cc1ccc(C2c3cccn3CCN2S(=O)(=O)c2ccc([N+](=O)[O-])cc2)cc1 (stereo unspecified)	-13.9%	4.6	-17.7%	·	-0.2%	i

Screening data as filed in PubChem.
